USP30 block = human USP30 deubiquitinase inhibition; Q70CQ3; purified USP30, Ub-rhodamine cleavage fluorescence; AID 1645860; inhibition, % at 25 µM; actives 5.3% (n = 47,000)
USP17 block = inhibitors of human USP17 deubiquitinase; A8MUK1; purified USP17, Ub-rhodamine cleavage fluorescence, 3 h; inhibition, % at 50 µM; actives 6.5% (n = 47,000)
USP8 block = inhibitors of human USP8 deubiquitinase; P40818; purified USP8, Ub-rhodamine cleavage fluorescence, 30 min; inhibition, % at 20 µM; actives 4.2% (n = 47,000)
* = called active by the depositor; i = inactive; . = not tested or not shown. Most compounds without a hit are left out; they make up all but 12% or so of the library. No stated cut-off is given here; in the data, active means inhibition above about 30%; inactive means the rest.

SMILES	USP30 block	USP17 block	USP8 block
COc1cc(C(=O)Nc2nc3ccc(S(=O)(=O)N4CCCC4)cc3s2)cc(OC)c1OC	-67	40*	-8
Cc1cc2nc(C3CCN(C(=O)C4CCCCO4)CC3)cc(=O)n2[nH]1 (configuration not stated)	21	-3	1
CCOc1ccccc1Nc1nc2ccccc2n2cnnc12	29	39*	7
CC(C)Cc1nc2sc3c(SCCc4ccccc4)ncnc3c2c2c1CCC2	16	13	2
O=S(=O)(c1ccc(F)cc1)N1CC(c2ccnc(Nc3ccccn3)n2)C1	29	11	0
Cc1ccc(-c2c3c4n(c(-c5ccc(Cl)c(Cl)c5)cn4c2C(=O)NC2CCCCC2)CCCC3)cc1	-91	-2	44*
COc1ccc(OC)c(CCNc2nc(-c3cccc(OC)c3OC)no2)c1	-31	-16	-1
CC(Sc1nc2ccccc2[nH]1)C(=O)NCc1ccc2c(c1)OCO2 (configuration not stated)	6	-6	-10
Cc1ccc(Cn2nnc3c(=O)[nH]c(C4CCN(S(=O)(=O)c5ccc(S(=O)(=O)NC6CCCCC6)cc5)CC4)nc32)cc1	14	0	-20
CCC1CCCCN1Cc1nc2c(c(=O)n(C)c(=O)n2C)n1Cc1ccccc1Cl (configuration not stated)	26	-1	5
Cc1cccc(NC(=O)Cn2cc(S(=O)(=O)N3CCCC3)ccc2=O)c1	12	-1	-4
Cn1ccc2ccn(Cc3nc(-c4ccccn4)no3)c(=O)c21	1	2	15
Cc1ccc(C(O)Cn2cc(C(=O)Nc3ccc(F)c(F)c3)nn2)cc1 (configuration not stated)	10	0	2
COc1cccc(S(=O)(=O)N2CC[C@@H]3[C@H]2C(=O)N(C)[C@@H](C)C(=O)N3C)c1	19	14	32*
COc1ccc(CC(=O)OCC(=O)NC(c2ccccc2)c2ccccc2)cc1	30	5	-3
COc1ccc(OCC(=O)NCc2ccc(-c3ncncc3-c3cc(C)no3)cc2)cc1	13	9	1
COc1cccc(-c2noc(-c3nn(-c4ccc(Cl)cc4)c(=O)c4ccccc34)n2)c1	-1	9	6
COc1c(C)c(C(O)C(C)O)c2[nH]c3ccc(CC=C(C)C)cc3c2c1O (configuration not stated)	48*	99*	63*
COc1ccc(-c2nnn(CC(=O)NCCc3ccccc3)n2)cc1OC	22	47*	0
Cc1ccc(Cn2c(SCc3ccccc3C#N)nc3ccccc3c2=O)cc1	-275	.	-23
CC(C)n1nccc1C(=O)N(C)C[C@H]1C[C@]2(C)[C@@H](CCCC[C@]2(C)O)N1C	-173	-38	-18
Cc1ccc2nc(CN3CCC(c4nc5ccccc5s4)CC3)cc(=O)n2c1	0	1	6
CCc1nc(CN2CCOC(C)(C(=O)N3CCOCC3)C2)c(C)[nH]1 (configuration not stated)	30*	7	10
COc1ccc(-c2noc(-c3ccc(N4CCC5(CC4)OCCO5)nc3)n2)cc1	34*	15	17
O=C(CSc1ncnc2c1cnn2-c1ccc(F)cc1)Nc1ccc(F)cc1F	-7	-5	-4
SMILES	USP30 block	USP17 block	USP8 block
Cc1ccc(C)c(N2CCN(C(=O)CCCn3c(=O)[nH]c4ccccc4c3=O)CC2)c1	15	.	6
C[C@H]1C(=O)N(C)[C@@H]2CCN(S(=O)(=O)c3cccc(Cl)c3)[C@@H]2C(=O)N1C	22	11	19
CNc1nc2c(c(=O)n1C)CN(S(=O)(=O)c1ccc(-c3ccccc3)cc1)CC2	-15	-8	-1
Cc1ccc2nc(NC(=O)CN3CCC(C(N)=O)CC3)sc2c1	19	6	1
Cc1ccc(C(=O)NCc2ccc(C(=O)Nc3cccc(C)c3)o2)cc1	44*	60*	-8
N#Cc1ccc(Cl)cc1NC(=O)CN1C(=O)c2ccccc2S1(=O)=O	18	11	-14
CCc1cc(C(=O)c2ccc(OC)cc2)c(NC(=O)CN2CCCCC2)s1	74*	5	5
Cc1ccc(C(=O)N2CCCn3c(CN4CCCCC4)nnc3C2)cc1C	4	-14	-67
Cc1ccc2nc(N3C(=O)c4oc5ccccc5c(=O)c4C3c3ccco3)sc2c1 (configuration not stated)	-49	-9	12
CCc1ccc(NC(=O)c2cccc(-n3cnnc3)n2)cc1	-1	-4	-25
O=C1NC2(CCN(S(=O)(=O)c3ccc(F)cc3F)CC2)Nc2ccccc21	22	0	8
COc1ccc(C(=O)Nc2cc(OC)c(NC(=O)CN3CCOCC3)cc2OC)cc1	-121	-5	58*
O=C(c1cc(C2CC2)[nH]n1)N1CCN(CCOc2ccc(Cl)cc2)CC1	20	-1	9
COc1ccc(-c2nc(Cn3nnc(-c4nc(-c5ccccc5C)no4)c3C)c(C)o2)cc1	-187	-50	-43
CCc1noc(C2CCCCN2Cc2nc(-c3cccnc3)no2)n1 (configuration not stated)	3	0	6
COc1ccc(CN2CC[C@@H]3[C@H]2C(=O)NC[C@H](CCC(=O)N2CCOCC2)N3C)cc1	-7	-35	7
O=C(CSc1nnnn1-c1ccccc1)Nc1ccccc1	46*	51*	10
N#Cc1c[nH]n2c(=O)cc(Cc3ccccc3)nc12	-11	1	0
COc1cc(N2CC[C@@H]3[C@@H]2CCN3C(=O)c2cc(C)oc2C)ncn1	-155	-74	-280
Cc1nc2c(NC(=O)NCc3ccccc3)cccn2n1	-10	0	-3
COc1ccc(N2CCN(Cc3nnnn3Cc3ccc4c(c3)OCO4)CC2)cc1	53*	42*	-5
CCn1cc2nc(SCC(=O)NC3CCCC3)n(Cc3ccc(C)cc3)c(=O)c2n1	70*	63*	6
O=C1Cc2ccccc2C(=O)N1Cc1cccc(Cl)c1	-74	17	88*
Cc1ccc(NC(=O)c2nnn(-c3ccccc3)n2)cc1	12	1	14
O=C(CN1CCCCCC1)Nc1cc([N+](=O)[O-])ccc1Cl	28	45*	-69
SMILES	USP30 block	USP17 block	USP8 block
CCc1nc(CN2CCN(C3CCOCC3)CC(C(N)=O)C2)c(C)[nH]1 (configuration not stated)	11	0	0
COc1ccc(NC(=O)c2nnn(-c3cccc(C)c3)c2C)cc1	21	14	15
COc1ccc(/C=C(\C#N)c2nnc(N=CN(C)C)s2)cc1	-12	-13	-40
COCCN1C(=O)c2ccccc2C(C(=O)Nc2ccccn2)C1c1cccs1 (configuration not stated)	-17	-13	-10
O=C(Nc1c(C(=O)Nc2ccc3c(c2)OCO3)oc2ccccc12)c1cc2ccccc2o1	-25	0	79*
CC(CNC(=O)Cn1c(=O)c2cccn2c2ccccc21)c1ccccc1 (configuration not stated)	32*	17	27

Screening results from PubChem.
